KCNQ2 block: blocks the rat KCNQ2 potassium channel; O88943; AID 2156; B-score at 10 µM; CHO-K1 KCNQ2, FluxOR thallium flux, 20 min; stronger effect = lower value; 1.1% of 310,000 active;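 active = fluorescence ratio B-score at most minus 3 library SDs, with starting brightness B-score within 2 library SDs, cut at about -5.5 in these data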
KCNQ2 pot: potentiators of rat KCNQ2 potassium channel. AID 2239. B-score at 10 µM. CHO-K1 KCNQ2, FluxOR thallium flux fluorescence; stronger effect = higher value. 0.54% of 310,000 active;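 active = fluorescence ratio B-score at least 3 SD of library B-scores, with initial fluorescence B-score within 3 of them, cut at about 5.3 in these data; same plate scores as AID 2156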;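 note: B-score of peak minus minimum over baseline fluorescence ratio after K+ and Tl+ stimulus; positive B-score means potentiation of KCNQ2 with more thallium influx and brighter signal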
Kir21 conf inh: confirmation of mouse Kir2.1 potassium channel inhibitors; 41% of 2,300 active; Kir2.1-expressing cells, FluxOR thallium flux fluorescence; stronger effect = lower value; Tl flux remaining, % of negative control (stronger effect = lower value), % at 10 µM; shares compounds with KCNQ2 pot;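 active = Primary-screen hit whose thallium flux fell at least 3 control SD below untreated wells in both duplicates, with normal baseline fluorescence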;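 note: 0% = blank wells without stimulus and 100% = stimulated no-compound controls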
HEK293 Tl flux: parental HEK293 activity in Kir2.1 inhibitor counter-screen; FluxOR signal as % of negative control (100 = no effect), % at 10 µM; 19% of 2,300 active; AID 2105; parental HEK293 cells, FluxOR thallium flux fluorescence; 0% = unstimulated blank wells; shares compounds with KCNQ2 pot;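 active = dye signal at least 3 control SD above or below untreated wells in both duplicates, raw fluorescence within 3, either direction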;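 note: percent is based on the flux ratio of peak minus minimum fluorescence over baseline F0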
CHO-K1 ctr: parental CHO-K1 activity in KCNQ2 potentiator counter-screen; activity increase over 3SD of controls, % at 10 µM; shares compounds with KCNQ2 pot; parental CHO-K1 cells, FluxOR thallium flux fluorescence; zero = vehicle mean+3SD, 100% = vehicle-minus-blank window; 43% of 1,200 active;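 active = signal rise of at least 3 SD above the untreated control mean, in both duplicate wells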;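 note: counter screen of KCNQ2 potentiator hits so any rise reflects channel-independent effects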
KCNQ1 pot spec: tests whether KCNQ2 potentiators also act on human KCNQ1; shares compounds with KCNQ2 pot; CHO KCNQ1 stable, FluxOR thallium flux fluorescence; beyond 3SD, as % of vehicle-control signal; activation over 3SD threshold, % at 10 µM; 28% of 1,200 active; AID 2283;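 active = fluorescence ratio rise of at least 3 SD of vehicle wells above their mean, in both replicate wells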;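 note: 0% = vehicle mean plus 3 SD and 100% = vehicle minus unstimulated blank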
KCNQ2 pot confirm: confirmation of rat KCNQ2 potassium channel potentiators; shares compounds with KCNQ2 pot; CHO-KCNQ2 cells, FluxOR thallium flux fluorescence; potentiation, less the hit threshold, % at 10 µM; 68% of 1,200 active; AID 2287;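 active = fluorescence ratio rising 3 SD or more over the vehicle control mean in both replicates, plus primary screen hit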;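 note: peak minus minimum thallium fluorescence divided by baseline after K/Tl stimulus; 0% = vehicle mean plus 3 SD and 100% = vehicle minus unstimulated blank difference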
Kir2-1 sel: mouse Kir2.1 off-target activity of KCNQ2 potentiators; shares compounds with KCNQ2 pot; HEK293 Kir2.1, FluxOR thallium flux fluorescence; activity over 3SD threshold, % at 10 µM; 2% of 1,200 active; AID 2345;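 active = fluorescence ratio rise of at least 3 SD above the vehicle-control mean, seen in both replicates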;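 note: 0% = vehicle mean plus 3 SD and 100% = vehicle minus no-stimulus blank window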
* marks the source's active call; other numbers are inactive results; i = inactive; . = not tested or not shown. Most compounds without a hit are left out; they make up all but 1.6% or so of the library.

SMILES	KCNQ2 block	KCNQ2 pot	Kir21 conf inh	HEK293 Tl flux	others
Cc1cc(C)c[n+](-c2[nH]c(=O)sc2/C=N/N=C(\N)[S-])c1	i	0.25	.	.
CCOc1ccccc1C(C(=O)NC1CCCCC1)N(C(=O)c1csnn1)C1CC1 (centres undefined)	i	1.6	.	.
COc1cc(/C=C2/SC(=S)N(CC(=O)O)C2=O)ccc1OCC(=O)Nc1ccc(C)c(C)c1	i	.	i	i
COc1ccc(CCNC2CCc3ccccc3C2)cc1 (centres undefined)	i	2.8	40%*	i
Nc1nc(CSc2ccccn2)nc(Nc2ccccc2)n1	i	5.5*	i	i	CHO-K1 ctr=-9;KCNQ1 pot spec=-20;KCNQ2 pot confirm=-11;Kir2-1 sel=-39
CCOC(=O)c1c(C)[nH]c(C)c1S(=O)(=O)N1CCN(c2cccc(C)c2)C(C)C1 (centres undefined)	i	0.55	.	.
CC(C)(C)C(=O)O/N=C(\N)c1ccc(-c2csnn2)cc1	i	.	.	.
c1ccc(-c2ccc(OCCCNC3CCCC3)cc2)cc1	i	.	42%*	i
CC(OC(=O)CC1CC2CCC1C2)C(=O)Nc1cccc(S(=O)(=O)N2CCOCC2)c1 (centres undefined)	i	.	.	.
COc1cccc(/C=C(/C(=O)OCC(=O)NCC2CCCO2)c2ccccc2)c1 (centres undefined)	i	.	.	.
Cc1sc2cc3c(c(C(=O)c4ccccc4)[n+]2c1C)-c1cccc2cccc-3c12	-8.2*	-8.2	27%*	64%*
CCN1CCN(CCNC(=O)c2ccc(CS(=O)c3ccc(Cl)cc3)o2)CC1 (centres undefined)	i	1.2	.	.
CCOC(=O)c1cccc(OCC(O)CNCCOc2ccccc2F)c1 (centres undefined)	i	0.64	.	.
Cc1ccc(C)c(N(CC(=O)N2CCCC2)S(C)(=O)=O)c1	i	0.16	.	.
N#Cc1c(-n2cccc2/C=N/O)sc2c1CCCC2	i	.	46%*	i
COc1cc(C(=O)NC(=S)Nc2ccccc2N2CCCC2)cc(OC)c1OC	i	.	.	.
Cc1ccc(S(=O)(=O)NC(=O)COc2ccc([N+](=O)[O-])cc2)cc1	i	1.5	.	.
Fc1cccc(-c2cc3nc(-c4ccccc4)cc(N4CCC5(CC4)OCCO5)n3n2)c1	i	.	.	.
COCCNC(=S)N1CCN(c2ccc(Cl)cc2)CC1	i	0.34	.	.
CCCCc1ccc(-c2ccc(Br)cc2O)nc1	i	6*	i	i	CHO-K1 ctr=-11;KCNQ1 pot spec=59*;KCNQ2 pot confirm=-9;Kir2-1 sel=-30
Oc1ccc(C=Nc2ccc(N3CCOCC3)cc2)c(O)c1	i	.	.	.
CC(C)Oc1ccc(C(=O)N/N=C/c2ccc(-c3ccc(S(=O)(=O)Nc4ncccn4)cc3)o2)cc1	i	.	.	.
CCC(CC)C(=O)N1CCN(c2ccccc2)CC1	i	.	.	.
CN(C)CC/C=C1/c2cc(F)ccc2Sc2ccc(Cl)cc21	i	.	25%*	i
CCOc1cccc(CNCc2cccnc2)c1OCc1ccccc1	i	1.3	45%*	i
SMILES	KCNQ2 block	KCNQ2 pot	Kir21 conf inh	HEK293 Tl flux	others
Cn1c(-c2cccc3ccccc23)n[nH]c1=S	i	0.27	.	.
CC12CN(C(=O)c3cccc([N+](=O)[O-])c3)C3(C#N)CC1CCC23C (centres undefined)	i	.	.	.
N#Cc1c(NC(=O)c2cnccn2)sc2c1CCCC2	i	.	.	.
c1ccc(-c2ccccc2OCCCCN2CCCCCC2)cc1	i	.	38%*	i
Cc1cccc(NC(=O)CSCc2c(C)noc2C)c1C	i	0.82	.	.
COc1ccc(CCC(=O)NCc2ccc3c(c2)OCO3)cc1	i	3	.	.
CCCCCCn1c(C(C)NC(=O)c2ccco2)nc2ccccc21 (centres undefined)	-6.2*	-6.2	54%*	i
Cc1c(C(=O)NCc2nnc(-c3ccccc3)o2)oc2c(F)cccc12	i	.	.	.
O=C(NCCCN1CCOCC1)NC12CC3CC(CC(C3)C1)C2	i	.	.	.
